In PubChem BioAssay AID1347426 (Functional Genomics Laboratory (NCATS/FGL), 2020):
Out of some 31,000 sequences screened, about 1,400 (4.5%) were called active. The sample as a whole holds a higher share of actives than the screen did. Values without a mark were called inactive.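 Rule for the calls: active = median seed-adjusted z-score above 1 or below -1; inactive = the rest.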

experiment: Novel Modifiers of Survival Motor Neuron (SMN) Protein: Gene Identification via Genome-wide siRNA Screen; settings: HEK293T SMN2-luciferase reporter, siRNA knockdown, 72 h; actives lie on both sides;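 note: luminescence tracks full-length SMN protein made from the SMN2 reporter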
Method in brief: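 HEK293T cells stably expressing an SMN2 splicing/cDNA-luciferase reporter were reverse-transfected with a druggable-genome siRNA library and read by luminescence at 72 hours; hits defined by MAD score above 1.0 or below -1.0.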

Row | Sequence | median seed-adjusted z-score
1 | GAGCGAGUUUUACCUGAUATT against ABCA10 | -0.104
2 | AGAACUCACCUCCUGAUUATT against YY1 | 1.94 (active)
3 | AGCUAGGCCUGGAUAUCGATT against KRT83 | 1.15 (active)
4 | CGACUUCAUUGUAAAGAAATT against LIPF | 0.54
5 | GAUUGCAUAUUACAAACGATT against GIN1 | -0.0585
6 | GCACAGGUCUAAUUCGUCUTT against GRIK1 | -0.31
7 | CGACCCUCAGAAUGAUAAATT against ARPC3 | -0.237
8 | CAGCUUAAUUUUUACGCAATT against IPMK | -0.00138
9 | GCAUAGCUCUCGAUAAGAATT against MYH4 | -1.8 (active)
10 | CCGUAAACUUCAUAACAUUTT against DYRK1A | -1.3 (active)
11 | GAGCUAUAAUCAGACCUGUTT against ART5 | -0.354
12 | CUUUCAUCUCUAAAACUGATT against LHX3 | 0.622
13 | CUAUAGGUUUUAUAGCAUUTT against LIPA | 0.535
14 | CCAUGUUCAGUUCCAAGGATT against CORO1A | 0.569
15 | GCCGAGGAACAAUCUCUCATT against RASGRP4 | 0.162
16 | AGUGUACAAUCGAUAAAAATT against ESR2 | -1.1 (active)
17 | GCACAGGACAGACAGGCUATT against SRC | -0.0246
18 | GAACGAGUCCUUUACUACATT against GFM1 | -0.0641
19 | GCAACGAUGUUGCCUGGAATT against GPX1 | -0.0529
20 | CCACGUCUAAAGUCCGAAATT against KIF3C | 0.0126
21 | CCGUGAUCGUGAAGCUAGATT against PKD2 | 0.219
22 | UCCUUGUUGUGGACAGGGATT against SPINK4 | -0.0134

Row | Sequence | median seed-adjusted z-score
23 | CAAUGUGGUGUAUAAUACATT against VNN2 | -0.583
24 | GCAGCUCCAGUAACCUCAATT against ZNF683 | -0.452
25 | GCAGAGUUUCGUACAAGGATT against KPNA6 | -1.54 (active)
26 | GGAGAUCUAUUCAAUGGGATT against SRPK1 | 0.37
27 | GCAUAUGAUUUUAUGGUAATT against FBXW7 | 0
28 | GGAACUACCAGAUCGGGAATT against MYO9B | -0.0287
29 | GCAUAACUGUAACAGAGAATT against RPP30 | -0.656
30 | CAGUGGUAAGAAAGAGAAATT against NRCAM | -0.0304
31 | GCUGCGGCAUGAUCACUAATT against LBXCOR1 | 0.0938
32 | CCUGUUUCCGUGAAGAAAATT against CXCR4 | -0.347
33 | GGUCCGGAAUGUGAACUUUTT against SERPINE2 | 0.0144
34 | AGACAAUCGUCAUGCAAUUTT against CDC37 | 0
35 | CAAUGGUGUCUACAAGAUUTT against SLCO1C1 | 0.071
36 | GGAGAUUCCAUAAGACAAUTT against ZNF114 | -0.303
37 | GUCACGCUAUGAGACCUCATT against E2F1 | -0.211
38 | CAAUAGCUGAAAUAAUAGATT against KPNA3 | 0.383
39 | AGAUCGACAAGAUGCAAGATT against FOXN1 | 0.226
40 | CAGAUUUGGUAAAAGAGUATT against VPS26A | -1.55 (active)
41 | CGAGAGGUGUAUCAAUAUATT against LIN7A | -1.39 (active)
42 | GGGAAUUACCAGUUACGGATT against TMPRSS12 | 0.0961
43 | CAUCAUUUCAGACAAGUUUTT against DDO | -0.202
44 | GAAAUGACAUUAGCUGAUUTT against CLIC4 | -0.498

Row | Sequence | median seed-adjusted z-score
45 | CCAGGUCACGAGUCAAGUATT against KTI12 | 0.0814
46 | CCAAGUAUCUGGUGGUGAATT against NDUFV1 | -0.653
47 | GAAUGGGUCUUGUAAAUCATT against PPAT | -1.51 (active)
48 | GCAAGGACCCAACAACCAATT against TTC9 | -0.173
49 | GGAUCCUACUGGUAAAACUTT against NUDT5 | 0.228
50 | AGAGAGCUCCGAACCUUCUTT against ICAM5 | -1 (active)
51 | GGGUUACAGCUAAAAUUGUTT against OC90 | 0.216
52 | GAUCAGGUGCUGUUCCAUATT against DGAT2L3 | 0.247
53 | GUAUUCCAGCGAAUCCGAUTT against PAK7 | -0.202
54 | GCACCUAUGCAGCUCUUCATT against FBLIM1 | 0.0604
55 | GCAACAGCAUUAUGACCCATT against COL10A1 | -0.0291
56 | CACUCAGCGUGGACCAUUUTT against HCN3 | 0.301
57 | GGGUAACUGUUGAUAACCATT against POGK | 0.938
58 | GCUAAUCAUUGAGUAUGCATT against KLHL10 | 0.0708
59 | CCUUAUCGAUAUUAUGAGATT against CPEB2 | -0.00928
60 | CGACGGUGGAAGACACCUATT against DIRAS2 | -1.25 (active)
61 | GGAUGGGCCUUGAAGCCUUTT against GPR97 | -0.0155
62 | GCUCAGAUGUUAUUCGGGATT against SKIV2L | 0.209
63 | GGAUCGUAAAAAUAGCAAATT against DGKA | -1.36 (active)
64 | CCGUAAAGCUGCAUUAGAATT against CUGBP1 | 0.086
65 | GGGAAGCUAUGCGAAAUUATT against RBPJ | -0.452
66 | CAGGAAGUCUGACCAAUAATT against LPL | 0.389

Row | Sequence | median seed-adjusted z-score
67 | CACUAUAUCUAUAUCGAAATT against PLD1 | 0.518
68 | GCUUAUCCAUUGGAACUGUTT against NEK9 | 0.0698
69 | GAUUCGCAGUUUAGAUGUUTT against PRKAA2 | -0.194
70 | GAUACGUACUAUGACCGAATT against TGM7 | 0.244
71 | GGACCAAGCCCUAAAGGAATT against 4-Sep | -0.0124
72 | GGAGUAGAUUUUAGCAUAATT against TNKS2 | 0.0545
73 | GAAUAUUGCAAUAGACUUATT against ZNF678 | 0.172
74 | CAGUGAGGCUGUUCUCGAATT against LIMCH1 | 0.125
75 | CUCAAUCCAUAGUAAGUAUTT against ZNF678 | 0.172
76 | GCUAAAGAGAGAUAUGGAATT against DARS | 0
77 | GGACCCUACCAGAACUACATT against SEMA6D | 0.0624
78 | CAGAAUCGCUUCUACAAGATT against SPAG6 | -0.439
79 | AAGUCGGAAUAGAAUGGAATT against COX7B | -1.16 (active)
80 | CACGAGGAGUGGACAAUAUTT against UCK1 | -0.599
81 | GAAUCAAGAAUUAAAGACATT against PIPOX | 1.06 (active)
82 | GCUCCAGUCUCACUAAACATT against ZNF552 | 0.437
83 | CCCACACUCUAGACUGAAATT against MEF2D | 0.0021
84 | GCAAGUUAGUGGAUUAAAATT against FOXP1 | -0.198
85 | CAGGUAUGGUGAACCGUGATT against YES1 | -0.508
86 | GAAGCAGGGUUAAAGCGGATT against PRDM2 | 1.12 (active)
87 | CACUCGAAGCAGUUUGGAATT against SMS | 0.186
88 | CUGAUAAAGUGGGUCAACATT against TNFRSF10B | 0.064

Row | Sequence | median seed-adjusted z-score
89 | GCAGAUCGAUUUCUCAACATT against ABCA1 | -1.27 (active)
90 | GGAAGGAACCAUCCAGUAATT against POLR2L | -1.19 (active)
91 | CAGCACUAUUAGACAGGAATT against ZBTB40 | 0.187
92 | CCCUCAAGGUACAAACAUUTT against POLD1 | -0.715
93 | GUAUCUAAGAGAUAUGGAATT against ORC5L | -0.126
94 | GGACACUAUAAGAAAGGAATT against FNTA | 1.04 (active)
95 | CUGUAGAACUAGUCCUUAUTT against PRKRIR | 0
96 | GCGUAUGGGAUUACAAGAATT against PAFAH1B1 | 0.391
97 | GCAAGUUGGAAGACCGGAATT against XPO5 | -0.031
98 | CAUUCGCCGUUACCUGCCATT against POLR2F | -3.52 (active)
99 | CCAAUGCCCAGAUUAUGUATT against CELSR2 | -0.493
100 | GCAUUGCAGAGAACCGACATT against METTL7A | 0.278
101 | GGCCCUAUGUAUAUGCUUUTT against AK3 | -0.0313
102 | UAACAAAUCCUAUUAGAUUTT against CTBP2 | -0.241
103 | GGAAGAAAGUAUAAUAGAATT against MAFG | 0
104 | CAGUACUACGUGAAACUGATT against BAT1 | -1.49 (active)
105 | CUGUUGGUAUUGUCCACAATT against MAL | 0.0733
106 | CAUCACCUAUUGGAUCCAATT against MMP9 | -1.15 (active)
107 | CAGUUCAAGUGACCAUUGATT against CD300LF | -0.264
108 | GGAACAUCAUUCUACCCAATT against KIF15 | -0.873
